Screening data deposited in PubChem by National Center for Advancing Translational Sciences (NCATS).
IMPase cell inh: cell-permeable inhibitors of inositol monophosphatase (IMPase); inhibition (IP1 accumulation), % at 46.1 µM; 120,000 tested, under 10 active; CHO-M1 cells, IP1 accumulation, HTRF TR-FRET ratio; active means well fitted curve in the direction sought with a large enough effect in the signal ratio, not every such curve was filed as active; inconclusive means small, poorly fitted or top-dose-only effect, or a change in a side signal; inactive means no such curve, though single readings can be large or run the other way; the % refers to the signal ratio;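 further: cells stimulated with carbachol in lithium chloride buffer; higher means more IMPase inhibition seen as more IP1 and lower FRET ratio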
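The IP-One HTRF competitive assay in carbachol-stimulated CHO-M1 cells quantifies cellular IP1. Compounds spanned up to 46 uM final, and activity is expressed as AC50 from concentration-response fits of the ratio and donor data.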
ALDH1A1 inh: ALDH1A1 (human) enzyme inhibition | P00352 | Purified ALDH1A1, NADH fluorescence, propionaldehyde substrate | Potency, µM (doses to about 75.3 µM), usual class: inhibitors | 7.3% of 220,000 active | AID 1030
Target sequence (P00352 whole entry, looked up): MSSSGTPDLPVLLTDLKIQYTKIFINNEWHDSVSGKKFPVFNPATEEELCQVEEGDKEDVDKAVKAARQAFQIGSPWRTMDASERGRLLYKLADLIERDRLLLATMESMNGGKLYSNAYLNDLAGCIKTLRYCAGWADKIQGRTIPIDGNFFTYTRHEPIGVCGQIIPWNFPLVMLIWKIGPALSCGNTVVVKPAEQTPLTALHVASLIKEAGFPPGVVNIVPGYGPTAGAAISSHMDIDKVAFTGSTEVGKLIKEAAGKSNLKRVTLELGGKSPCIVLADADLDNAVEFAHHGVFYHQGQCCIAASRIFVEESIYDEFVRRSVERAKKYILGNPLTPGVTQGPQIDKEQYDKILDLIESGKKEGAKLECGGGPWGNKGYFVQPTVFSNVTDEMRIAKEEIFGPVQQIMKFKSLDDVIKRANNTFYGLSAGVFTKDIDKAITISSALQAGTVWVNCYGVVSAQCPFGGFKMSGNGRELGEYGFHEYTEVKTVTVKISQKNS
HPGD block: inhibitors of human 15-hydroxyprostaglandin dehydrogenase (HPGD); P15428; purified HPGD, NADH fluorescence kinetic, PGE2 substrate; Potency, µM, most hits filed as inhibitors; 4.3% of 150,000 active; AID 894
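20 nM HPGD preincubated 15 min at room temperature with compound in 50 mM Tris-HCl pH 8, 0.01% Tween 20. Started with 1 mM NAD+ and 30 uM prostaglandin E2; NADH fluorescence (360/450 nm) read 5 times over 30-s intervals, last minus first.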
Numbers stand for hits; – = inactive; ? = inconclusive; · = no result given; [ ] = remark or other dose. A selection: hits, their analogues and other compounds. The true share with any hit is near 9%. Unless noted, the call rests on the fitted dose curve; in most records, active means well fitted inhibition curve with a large enough effect (not every such curve was filed as active); inconclusive means small, poorly fitted or top-dose-only effect, or another doubt; inactive means no such curve, though single readings can be large or run the other way.

SMILES | IMPase cell inh | ALDH1A1 inh | HPGD block
CCOC(=O)c1ccc(-n2c(CC)nc3ccccc3c2=O)cc1 | · | – | ·
COc1ccc(CCCC(=O)NC2CCCCC2)cc1 | – | – | ?
O=C1CCN(C2CCN(Cc3nc(Cc4ccccc4F)no3)CC2)CCN1 | · | – | ·
CC(C)c1ccc(N(CC(=O)NCc2ccc(F)cc2)C(=O)c2csnn2)cc1 | · | 5.01µM | ·
CC(C)(Oc1ccc(Br)cc1)C(=O)N1CCc2ccccc21 | – | – | –
O=C(Cn1c(=O)oc2ccccc21)NC(=O)NCc1ccccc1 | – | – | –
CCN(C(=O)CCS(=O)(=O)c1cc(Br)cc2c1N(C(=O)C1CC1)CC2)c1cccc(C)c1 | – | · | ·
O=C1NC[C@H](c2ccccc2)N1 | · | – | –
COc1ccc(NC(=O)c2sc(SC)nc2N)cc1 | – | – | –
Cc1cc(C)n2nc(SCCCC(=O)c3ccccc3)nc2n1 | · | – | ·
COc1ccc(CNC(=O)CCCNS(=O)(=O)c2cccc3nonc23)cc1 | – | 14.1µM | –
CN1CCN(C(=S)C(=O)Nc2ccccc2)CC1 | · | – | ·
O=[N+]([O-])c1cccc(CSc2ncnc3ccccc23)c1 | · | 22µM | ·
O=c1c(-c2ccc(Cl)cc2)nc2cnc(N3CCOCC3)nc2n1C1CC1 | · | – | –
Cc1nc(OCc2c(C)noc2C)c2ccccc2n1 | · | – | ·
CC(C)(C)c1ccc(-c2nn(CCC#N)cc2/C=N/O)cc1 | · | – | ·
CC(C)(C)OC(=O)NCCCC[C@H](NC(=O)c1nc[nH]c1C(=O)NC(c1ccccc1)c1ccccc1)C(=O)OC(C)(C)C | · | 2.8µM | ·
O=C(NCc1ccccc1)C1=C[C@@H](c2coc3ccccc3c2=O)C[C@@H](OCc2ccc(CO)cc2)O1 | · | 7.9µM | ·
CCC(C)N1C(=O)/C(=C/c2c(NCCCOC(C)C)nc3c(C)cccn3c2=O)SC1=S (stereo not given) | – | – | –
COc1cccc(-n2c(N)c(-c3nc4ccccc4[nH]3)sc2=S)c1 | · | 28µM | ·
CC(C#N)Sc1nc2ccccc2c(=O)n1-c1ccccc1 (stereo not given) | – | 4.5µM | –
COc1ccc2c(CC(=O)N3CCN(S(=O)(=O)c4cccs4)CC3)coc2c1 | – | 2.8µM | –
C=C(C)CNC(=O)CCc1nnc(C2(c3ccc(Cl)cc3)CCC2)o1 | · | – | ·
COc1ccc(NCc2nnc(SCC(=O)N3CCCc4ccccc43)n2C)cc1 | – | 3.16µM | –
COc1ccc(NS(=O)(=O)c2ccc(O)c(C(=O)OCC(=O)Nc3ccc4c(c3)OCCO4)c2)cc1 | · | 22µM | ?
SMILES | IMPase cell inh | ALDH1A1 inh | HPGD block
CC(=O)Nc1cccc(/C(C)=N/NC(=O)c2ccc(CN3CCOCC3)cc2)c1 | · | – | ·
CC(CCC(=O)O)C1CCC2C3CC[C@H]4CC(O)CC[C@@]4(C)C3CC(O)[C@]12C (stereo not given in full) | · | – | –
O=C(CSc1ccc(F)cc1)NC1CCCCC1 | · | – | ·
Cc1ccc(C(=O)c2cc(C)sc2NC(=O)CN2CCN(C(=O)c3ccco3)CC2)cc1 | – | 25µM | ·
CC(C)c1nc(=S)c2ccccc2[nH]1 | – | 14µM | ?
CCCNC(=O)c1ccc(C2SCC(=O)N2CCc2ccccc2)cc1 (stereo not given) | · | – | 13µM
CSc1nsc(SCC(=O)N2CCCCC2)n1 | · | – | ·
CC(C)(C)NC(=O)c1cc(F)c(F)cc1Cl | – | – | –
Fc1ccccc1CSc1nc2ccccc2[nH]1 | – | 13µM | 20µM
CCOc1cc(-c2nc(-c3ccc(Br)cc3)no2)cc(OCC)c1OCC | – | · | ·
O=C1CC(N2CCCN(C3CC(=O)N(c4ccc(F)cc4)C3=O)CC2)C(=O)N1c1ccc(F)cc1 (stereo not given) | – | 13µM | –
c1ccc(NN(Cc2cnccn2)c2ccccc2)cc1 | · | –[13.5 µM] | –
COc1ccc(CSc2n[nH]c(C)n2)cc1[N+](=O)[O-] | · | 10µM | –
CCOC(=O)CSC1=C(C#N)C(c2ccccc2OC)CC(=O)N1 (stereo not given) | – | – | –
Cc1cccc(OCc2nnc(SCC(=O)Nc3nccs3)o2)c1 | · | – | ·
CCCCC[C@H](O)/C=C/[C@@H]1[C@@H](C/C=C\CCCC(=O)O)[C@H](O)C[C@H]1O | · | – | –
O=C(NC1CCSC1=O)c1ccccc1 (stereo not given) | – | – | –
